# Cav3 T inh – blocks human Cav3.2 T-type calcium channel; O95180; Cav3.2-expressing cells, Fluo-4 calcium fluorescence FDSS; stronger effect = lower value; B-score at 10 µM; 4% of 100,000 active; AID 449739;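 active = single-dose well whose peak fluorescence ratio is a statistical outlier from its plate by either plate-standardised score or position-corrected B-score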
# CYP2C19 inhib – inhibitors of human CYP2C19; P33261; CYP2C19 Supersomes, luciferin-H EGE luminescence, 30 min; inhibition, % at 5 µM; 21% of 96,000 active;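 active = CYP2C19 inhibition above a set limit at 5 µM in the primary screen, cut at about 50% in these data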;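 note: plate controls were negative control wells for no effect and 2.5 mM tranylcypromine positive control for full effect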
# PTK2B oligo ant – antagonists of human Pyk2 oligomerization; Q293 cells, Pyk2 FERM NanoBiT luminescence; stronger effect = lower value; z-score (the deposit names both 25 µM and 10 µM); 0.83% of 99,000 active;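 active = Z-score of -3 or lower, scaled per plate to the spread of control and sample wells; inactive = z-score above -3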;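 note: negative z-score means lost luminescence so less FERM oligomerization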
# CYP2C9 activ – CYP2C9 (human) activation | activation factor at 5 µM | AID 1024 | recombinant CYP2C9, luciferin-H conversion, luminescence; stronger effect = higher value; factor 1 = untreated enzyme, 0 = blocked | 1.4% of 96,000 active;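 active = activation factor of 2 or more for CYP2C9 at a 5 µM dose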;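 note: 0 = sulfaphenazole-blocked wells and 1 = vehicle-only wells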
# CYP2C9 inhib – inhibitors of human CYP2C9. P11712. CYP2C9 Supersomes, luciferin-H conversion, luminescence. inhibition, % at 5 µM. 20% of 96,000 active. AID 777;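 active = blocking of liver enzyme CYP2C9 beyond about 50% at 5 µM, limit read from the data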
# CYP2C19 act – activators of human cytochrome P450 2C19. P33261. recombinant CYP2C19, luciferin-H EGE luminescence; stronger effect = higher value; 0 = fully inhibited enzyme, 1 = untreated enzyme. activation factor at 5 µM. 96,000 tested, under 10 active. AID 1025;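 active = activation factor of at least 2 at 5 µM in the primary screen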;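 note: 0 = wells with 2.5 mM tranylcypromine and 1 = vehicle-only wells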
# An asterisk follows results filed as active; / = not tested or not shown. Hits are enriched below; roughly 27% of the tested compounds scored in any of these assays.
SMILES,Cav3 T inh,CYP2C19 inhib,PTK2B oligo ant,CYP2C9 activ,CYP2C9 inhib,CYP2C19 act
O=C1CC(SCc2nc3ccccc3[nH]2)C(=O)N1c1ccc(F)cc1 (stereo not drawn),-1.7,23,-1.1,1,0,0.8
CCCC1S/C(=N/N=C/c2ccc(OC)cc2)N(Cc2ccc(OC)cc2)C1=O (stereo not drawn),-3.7*,-39,-0.3,1.3,-31,1.4
CCCN(c1nc(C)cc(OC)n1)S(=O)(=O)c1ccccc1,-4.7*,/,-0.86,/,/,/
O=C(CCCOc1ccccc1)N1CCN(S(=O)(=O)c2cccs2)CC1,-0.0039,13,0.51,0.9,10,0.9
COc1ccc(S(=O)(=O)Nc2ccc(NC(C)=O)cc2)cc1OC,0.14,95*,-0.81,0.3,67*,0.1
O=C(CN(C(=O)c1cc2c(s1)CCC2)C1CCCC1)NCc1cccs1,-2.6,66*,0.44,0.2,82*,0.3
CN(CCc1ccccn1)C1CC(=O)N(c2ccc(Cl)cc2)C1=O (stereo not drawn),0.16,28,1.8,1.3,-25,0.7
Cc1ccc(C(C(=O)NC(C)(C)C)N(Cc2ccco2)C(=O)Cn2nnc(-c3cccs3)n2)cc1 (stereo not drawn),0.097,/,-1.4,/,/,/
C=CCn1c(SCc2c(C)noc2C)nc2sc(C)c(C)c2c1=O,-3.3,20,-1.1,0.4,56*,0.8
COc1ccc(C[C@H]2CN3C(=NC[C@@H]3C(C)C)N2CCNC(=O)c2ccc(C)c(Br)c2)cc1,-0.78,/,/,/,/,/
C=CCSC1=C(C#N)C2(CCCCC2)C(C#N)C(=O)N1 (stereo not drawn),-0.034,58*,-0.28,0.2,83*,0.4
O=C(NN1C(=O)c2ccccc2C1=O)C1CCCCC1,1.1,12,-0.32,1,5,0.9
O=C(Nc1ccccc1-c1nnn(CC(=O)N2CCCc3ccccc32)n1)c1ccco1,-0.42,54*,-2.1,0.1,90*,0.5
COC(=O)CC1c2ccccc2S(=O)(=O)N1Cc1ccccc1 (stereo not drawn),0.12,/,/,/,/,/
Nc1nncn1C(=O)CCc1ccccc1,1.3,4,-0.92,1.2,-15,1
COC(=O)C1=C(C(=O)OC)[C@@H]2N(Cc3ccccc3)c3ccccc3[C@@]23C[C@@H](C(=O)OC)N(C(=O)c2cccs2)C3=N1,-1.4,/,/,/,/,/
Cc1ccc(Nc2c([N+](=O)[O-])ccc3c2=NC2(CCCCC2)N=3)cc1,/,7,-2,0.7,32,0.9
COc1ccc([N+](=O)[O-])cc1NC(=S)NC(NC(=O)C(c1ccccc1)c1ccccc1)C(Cl)(Cl)Cl (stereo not drawn),0.04,16,-1.9,0.3,69*,0.8
CCn1c(SCC(=O)Nc2cccc(NC(=O)c3ccco3)c2)nnc1-c1cccs1,0.65,56*,0.13,0.4,65*,0.4
CCOC(=O)Cc1csc(NC(=O)CCCN2C(=O)c3ccccc3C2=O)n1,0.73,13,1.1,0.5,53*,0.9
COc1cccc(-c2csc(N3CCN(C(=S)Nc4ccccc4)CC3)n2)c1,-0.056,3,-0.06,1,2,1
O=C(Nc1ccc2c(c1)OCCO2)c1ccc(S(=O)(=O)N2CCCCC2)cc1,-0.7,29,-0.98,0.3,70*,0.7
COc1ccc(NCCNc2ccc(OC)cc2)cc1,0.56,56*,0.49,0.9,12,0.4
Cc1nc(-c2cccc(NS(=O)(=O)c3ccccc3)c2)cs1,-2.2,97*,0.07,0.2,77*,0
CCOC(=O)CSc1nnc(CNc2ccc(Cl)cc2)n1Cc1ccccc1,-0.82,/,0.5,/,/,/
COc1ccc(OC)c(S(=O)(=O)N2CCN(c3ccccn3)CC2)c1,/,83*,-1.4,0.2,77*,0.2
Cc1cc(C)nc(-n2nc(C)cc2Nc2ccccc2)n1,/,10,-0.82,1,-1,0.9
CCCCC(NC(C)=O)c1nc2ccccc2n1CCCC (stereo not drawn),/,11,-0.33,0.9,6,0.9

# Screens as filed in PubChem.
